The record followed here is article PMC4336329 (PLoS ONE, 2015).

Screen size: about 310,000 compounds; about 14,000 (4.5%) showed an effect of 50% or more. Effects have a minus sign here. The sample as a whole holds a higher share of strong results than the screen did.
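Note: peak tail current of the secondary pulse compared with the same well before compound.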

The assay deals with human ether-à-go-go-related gene (hERG) potassium channel (human, UniProt Q12809). As to the kind of experiment: primary screen, population patch clamp on CHO cells stably expressing hERG; higher = less effect of the substance.
human ether-à-go-go-related gene (hERG) potassium channel, sequence (Q12809 whole entry, looked up): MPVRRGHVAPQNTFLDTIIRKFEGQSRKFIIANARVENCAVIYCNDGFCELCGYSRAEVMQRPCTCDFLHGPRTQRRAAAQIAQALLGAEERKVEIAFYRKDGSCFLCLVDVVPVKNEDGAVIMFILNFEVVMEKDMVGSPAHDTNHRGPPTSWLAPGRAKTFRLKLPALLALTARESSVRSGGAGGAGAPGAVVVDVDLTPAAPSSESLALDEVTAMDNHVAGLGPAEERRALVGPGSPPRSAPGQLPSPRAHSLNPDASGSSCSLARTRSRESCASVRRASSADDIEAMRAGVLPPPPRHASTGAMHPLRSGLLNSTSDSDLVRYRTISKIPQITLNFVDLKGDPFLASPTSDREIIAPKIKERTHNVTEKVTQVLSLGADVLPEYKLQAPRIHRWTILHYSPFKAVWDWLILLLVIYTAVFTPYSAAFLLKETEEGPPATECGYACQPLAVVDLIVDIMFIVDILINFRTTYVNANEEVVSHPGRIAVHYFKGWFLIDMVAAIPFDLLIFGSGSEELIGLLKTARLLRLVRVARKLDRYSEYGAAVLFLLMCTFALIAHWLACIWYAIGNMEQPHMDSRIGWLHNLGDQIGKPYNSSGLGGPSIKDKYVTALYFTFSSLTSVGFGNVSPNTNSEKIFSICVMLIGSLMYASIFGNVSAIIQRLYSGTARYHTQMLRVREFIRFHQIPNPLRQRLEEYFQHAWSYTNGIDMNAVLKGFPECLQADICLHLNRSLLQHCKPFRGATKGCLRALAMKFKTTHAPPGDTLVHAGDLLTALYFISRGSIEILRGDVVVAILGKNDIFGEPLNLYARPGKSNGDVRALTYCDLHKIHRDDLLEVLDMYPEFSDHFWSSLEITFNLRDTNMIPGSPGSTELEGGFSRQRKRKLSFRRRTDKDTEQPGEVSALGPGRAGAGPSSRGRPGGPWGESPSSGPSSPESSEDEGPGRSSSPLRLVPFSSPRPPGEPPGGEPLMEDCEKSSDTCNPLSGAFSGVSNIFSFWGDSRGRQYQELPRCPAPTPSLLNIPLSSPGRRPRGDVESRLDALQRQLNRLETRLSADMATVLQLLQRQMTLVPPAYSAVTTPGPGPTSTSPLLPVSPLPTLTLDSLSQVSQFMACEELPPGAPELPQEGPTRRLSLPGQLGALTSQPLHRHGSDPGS
For `O=C(c1ccc([N+](=O)[O-])s1)N1CCN(c2cccc(Cl)c2)CC1`, the “hERG current change (%, negative = inhibition) at 10uM” value is given as -66.1%.
As to `CS(=O)(=O)Nc1ccc(C2=NN(C(=O)c3ccco3)C(c3cccc(F)c3)C2)cc1` (centres unmarked), the “hERG current change (%, negative = inhibition) at 10uM” value is -78.3%.
To `CCCNC(=O)CN(C)S(=O)(=O)c1c(C)cc(C)cc1C` belongs 6.62%; to `O=C(COc1ccc(-c2ccccc2)cc1)N1CCN(C(=O)c2cccs2)CC1`, -41.8%; to `COc1ccc(NC(=O)CSc2nnc(Cc3cccn3C)n2-c2ccc(OC)cc2)cc1`, -21.2%.
The figure for `Cc1ccc(CN2CCN(Cc3ccc4ncccc4c3)CC2CCO)cc1` (centres unmarked) is -58.9%; for `Cc1ccc(C(=O)NCC(=O)NCC(=O)OCC(=O)c2ccc(Br)cc2)cc1` it is 7.3%.
For the compound `Cc1cc(C)cc(N2CC(C)Cn3c2nc2c3c(=O)[nH]c(=O)n2C)c1` (centres unmarked), the “hERG current change (%, negative = inhibition) at 10uM” value is recorded as -2.03%.
To `COc1ccccc1NC(=O)COc1ccc(Br)cc1CNC1CCCC1` belongs -53.2%; to `Cc1ccc(CNC(=O)c2ccc(Br)o2)cc1`, -18%; to `COc1cccc(CN2CCN(S(=O)(=O)c3ccc(Br)cc3)CC2)c1`, -29.4%.
`O=C(CSc1nccc(=O)[nH]1)N1CCOCC1`: the “hERG current change (%, negative = inhibition) at 10uM” value is recorded as 3.03%.
As for `Cc1c(Nc2nc3ccccc3nc2NS(=O)(=O)c2cccs2)c(=O)n(-c2ccccc2)n1C`, the “hERG current change (%, negative = inhibition) at 10uM” value is on record as 1.13%.
To `CSc1nnc2c(n1)OC(c1ccccn1)N(C(C)=O)c1ccccc1-2` (centres unmarked) belongs 1.42%; to `CSC(=NC#N)N1CCN(c2ccccc2)CC1`, -2.95%; to `COc1ccccc1NC(=O)c1ccc(NC(=O)CN2CCCC2)cc1`, -34.2%.
To `CC(Sc1ccccc1)C(=O)N1CCN(S(=O)(=O)c2ccccc2)CC1` (centres unmarked) belongs -8.83%; to `Cc1ccc(-c2nc(CS(=O)CC(=O)NCCCN3CCN(Cc4ccccc4)CC3)c(C)o2)cc1` (centres unmarked), -38.2%.
`CC(=O)N1CCN(CC(O)Cn2c3ccccc3c3ccccc32)CC1` (centres unmarked): the “hERG current change (%, negative = inhibition) at 10uM” value was 7.81%.
To `Cc1ccc2oc(=O)n(CC(=O)O)c2c1` belongs 23.8%; to `NS(=O)(=O)c1cccc(NC(=O)CC2(CC(=O)O)CCCC2)c1`, 33.9%.
Consider `O=C(NC1CCN(Cc2ccccc2)CC1)c1cn(-c2ccccc2)nc1-c1cccnc1`, for which the “hERG current change (%, negative = inhibition) at 10uM” value is listed as -68%.
The figure for `C[C@H](N)C(=O)N1CCC(C(=O)N[C@@H](Cc2ccccc2)C(=O)Nc2ccc(F)cc2)CC1` is -5.88%; for `Cl.c1ccc(CN2CCN(CCN3CCn4c3nc3ccccc34)CC2)cc1` it is -75.8%; for `COc1ccccc1-n1c(SCC(=O)NC2CCS(=O)(=O)C2)nc2cc([N+](=O)[O-])ccc21` (centres unmarked) it is -16.2%.
To `O=C(CNC(=O)c1ccco1)NCC(=O)OCc1cccc(C(=O)Oc2ccccc2)c1` belongs -3.88%; to `Cc1cccn2c(=O)c3cc(C(=O)N4CCN(Cc5ccccc5)CC4)sc3nc12`, -79.7%; to `CCN(CC(=O)Nc1ccc(OC)cc1)CC(=O)Nc1ccc(Cl)cc1F`, -6.34%.
To `Br.CC1(C(=O)CSc2ncn[nH]2)CCC(=O)O1` (centres unmarked) belongs 2.21%; to `O=C(c1ccco1)N1CCCC(c2nc3c(nnn3Cc3ccc(Cl)cc3Cl)c(=O)[nH]2)C1` (centres unmarked), -36.1%; to `Cc1ccc2c(c1)C(c1ccccc1)N(C(=O)c1ccc(F)cc1)CC(=O)N2` (centres unmarked), -6.99%.
For `COc1ccc(C)c2sc(NNC(=O)COc3ccccc3)nc12`, the “hERG current change (%, negative = inhibition) at 10uM” value is given as 6.35%.
With `O=C(NCc1ccccc1)C1=C[C@@H](c2csc3ccccc23)C[C@@H](OCCCCO)O1`, the “hERG current change (%, negative = inhibition) at 10uM” value is -69%.
To `Cc1ccc(NC(=S)N2CCN(CCN3C(=O)c4cccc5cccc(c45)C3=O)CC2)cc1` belongs -1.29%.
In the case of `COc1ccc(C(=O)OCc2cc(=O)n3c(C)csc3n2)cc1F`, the “hERG current change (%, negative = inhibition) at 10uM” value worked out at -2.77%.
`COc1ccc(/C=C(/NC(=O)c2ccccc2)C(=O)NCc2ccco2)cc1`: the “hERG current change (%, negative = inhibition) at 10uM” value is listed as 27%.
Regarding `CC1CCC(C(C)C)C(OC(=O)COC(=O)c2cccn2C)C1` (centres unmarked), the “hERG current change (%, negative = inhibition) at 10uM” value is given as 16.1%.
In the case of `COc1ccccc1CN(C)C(=O)c1cc(-c2cccs2)nc2ccccc12`, the “hERG current change (%, negative = inhibition) at 10uM” value is on record as 4.13%.
On to `C=CCNCC(=O)NN=C(c1ccccc1)c1ccccc1`, for which the “hERG current change (%, negative = inhibition) at 10uM” value is listed as -68.5%.
The figure for `CC(C)(C)CN1CCNC(=O)C1CC(=O)NCCN1CCCc2ccccc21` (centres unmarked) is 0.68%; for `Cc1ccccc1N1CCN(C2CCCN(C(=O)c3cc(CC(C)C)nn3C)C2)CC1` (centres unmarked) it is -31.7%.
On to `CCOC(=O)COc1ccc2c(c1)C(=O)CC1(CCN(C(C)=O)CC1)O2`, for which the “hERG current change (%, negative = inhibition) at 10uM” value came out at -19.7%.
For `CCc1c(C)sc(NC(=O)/C=C/C(=O)O)c1C(N)=O`, the “hERG current change (%, negative = inhibition) at 10uM” value is on record as 36.5%.
Consider `O=C(c1ccccc1Oc1ccc([N+](=O)[O-])cc1)N1CCOCC1`, for which the “hERG current change (%, negative = inhibition) at 10uM” value is given as -52%.
For the compound `CC(=O)c1ccc2c(c1)OCO2`, the “hERG current change (%, negative = inhibition) at 10uM” value is 16.1%.
The figure for `CC(NC(=O)COc1ccc([N+](=O)[O-])cc1)c1ccccc1` (centres unmarked) is -34.5%; for `Cc1cc(C)nc(-n2nc(C)cc2NC(=O)CN2CCCC(C)C2)n1` (centres unmarked) it is -56%.
To `O=Cc1cccc(OC(=O)Nc2ccccc2)c1` belongs 6.95%; to `CSc1cccc(NC(=O)/C=C/c2ccc(Cl)cc2)c1`, -4.08%.
The figure for `CCN1CCN(c2ccc(S(=O)(=O)N3CCOCC3)cc2NC(=O)/C=C/c2ccc(OC)cc2OC)CC1` is -17.2%; for `O=C(Nc1ccc(Oc2cccnc2)nc1)c1ccc(C(F)(F)F)cc1` it is -30%; for `NC1=NC[C@H](Cc2ccccc2)N1CCCCC1CCCCC1` it is -25.9%.
With `CSc1ccc(C(=O)NCC(c2ccco2)N(C)C)cc1[N+](=O)[O-]` (centres unmarked), the “hERG current change (%, negative = inhibition) at 10uM” value is 17.8%.
To `CCCc1n[nH]c(=O)c2c1nnn2Cc1ccccc1` belongs 4.86%; to `COC(=O)c1ccc(C(=O)OC)c(NC(=O)CN(C)Cc2ccc(Cl)c(Cl)c2)c1`, 5.46%; to `CNC(=S)Nc1cc(OC)c(NC(=O)c2ccco2)cc1OC`, 14.9%.
On to `Cc1ccc(NC(=O)[C@H](NC(=O)[C@@H]2Cc3ccccc3CN2)c2ccccc2)cc1`, for which the “hERG current change (%, negative = inhibition) at 10uM” value was -64.1%.
With `Cc1ccc(S(=O)(=O)Nc2ccc(-c3nc4ccc(C)cc4s3)cc2)cc1`, the “hERG current change (%, negative = inhibition) at 10uM” value amounted to 2.32%.
The figure for `COc1ccc(-c2cc(-c3ccc(F)cc3)nc(N3CCN(C)CC3)n2)cc1` is -3.88%; for `O=C(N/N=C\c1cn(-c2ccccc2)nc1-c1ccccc1)c1ccc2c(c1)OCO2` it is 11.3%; for `Cc1cc(C)cc(OC(=O)CCN2C(=O)c3ccccc3C2=O)c1` it is -3.19%.
For `Cc1cccc2c1N(C)C(=O)C2=O`, the “hERG current change (%, negative = inhibition) at 10uM” value is 17.1%.
In the case of `COc1ccc(NC(=O)COC(=O)CCCC2=NS(=O)(=O)c3ccccc3N2)cc1Cl`, the “hERG current change (%, negative = inhibition) at 10uM” value was determined as 38.8%.
For the compound `Cc1nc2ccccc2c(=O)n1/N=C/c1ccc(O)cc1`, the “hERG current change (%, negative = inhibition) at 10uM” value is on record as 10.9%.
The figure for `O=S(=O)(NC1CCCCC1Sc1ncccn1)c1ccccc1` (centres unmarked) is -5.72%.
The figure for `CCOC(=O)N1CCN(C(=O)c2c[nH]c3ccc(S(=O)(=O)N(C)c4ccccc4C)cc3c2=O)CC1` is -1.1%; for `Cc1cc(C)c(S(=O)(=O)NCC2CCC(C(=O)NCCCN3CCC(C)CC3)CC2)c(C)c1` (centres unmarked) it is -77.2%.
On to `CCCNC(=O)COc1ccc2c(=O)c(Oc3ccccc3F)coc2c1`, for which the “hERG current change (%, negative = inhibition) at 10uM” value is reported as -61.6%.
Take `Cc1cc(Cl)c(OCCCN2CCCCC2)c(Br)c1.O=C(O)C(=O)O`: the “hERG current change (%, negative = inhibition) at 10uM” value was -68.1%.
In the case of `CSc1ccccc1OCc1cc(C(=O)N2CCN(C)C(c3ccccc3)C2)no1` (centres unmarked), the “hERG current change (%, negative = inhibition) at 10uM” value is on record as -5.98%.
On to `CCOC(=O)c1cc2c(=O)n3ccccc3nc2n(CCCOC)c1=NC(=O)C(C)(C)C`, for which the “hERG current change (%, negative = inhibition) at 10uM” value is -7.42%.
To `CCN1CCCC1CNC(=O)c1cc2c(-c3ccc(Cl)cc3)nn(C)c2s1` (centres unmarked) belongs -62.4%.
The figure for `CCN(CC)CCCN=Cc1c(O)n(-c2ccc(C)cc2)c(=O)c2ccccc12` is -5.54%.
The figure for `O=C(Nc1cccc(Br)c1)c1cc(=O)c2ccccc2o1` is 19.4%; for `CCCc1nc(C)cc(N2CCN(c3ccccc3)CC2)n1.Cl` it is -51.7%.
Consider `COCCNC(=S)NC1CC2CCCC(C1)N2Cc1cccs1` (centres unmarked), for which the “hERG current change (%, negative = inhibition) at 10uM” value worked out at -26.7%.
For `CC(NC(=O)c1ccccc1SCC(=O)N1CCCC1)c1ccccc1` (centres unmarked), the “hERG current change (%, negative = inhibition) at 10uM” value is listed as -26.1%.
Turning to `CCOC(=O)c1cnc2ccc(Br)cc2c1NCCCN1CCOCC1`, the “hERG current change (%, negative = inhibition) at 10uM” value is -39%.
The figure for `O=C(CN(C(=O)c1ccccc1Cl)N1C(=O)C2C3C=CC(C3)C2C1=O)c1cccs1` (centres unmarked) is 7.25%; for `COCC(=O)N=Nc1c(O)[nH]c2ccccc12` it is -5.52%.
As to `Cc1ccc(CSCCNC(=O)CN(c2cccc([N+](=O)[O-])c2)S(C)(=O)=O)cc1`, the “hERG current change (%, negative = inhibition) at 10uM” value is listed as -53.2%.
The figure for `COc1cc(C(=O)Nc2cc(C(F)(F)F)ccc2N2CCOCC2)ccc1O` is -26.6%.
`Cc1ccc(NC(=O)c2ccc(N3CCCC3=O)cc2)cc1S(=O)(=O)N1CCCCC1`: the “hERG current change (%, negative = inhibition) at 10uM” value is -3.33%.
